Laboratory results published in article PMC5540273 (PLoS ONE, 2017).

Key:
Details in all cases: concentration: 1 μM,replicates: in singlicate; n = 1
CDK8 = tested on: CDK8
CDK9 = tested on: CDK9
CDKL1 = tested on: CDKL1
CDKL2 = tested on: CDKL2
CDKL3 = tested on: CDKL3
CDKL5 = tested on: CDKL5
CHEK1 = tested on: CHEK1
CHEK2 = tested on: CHEK2
CIT = tested on: CIT
CLK1 = tested on: CLK1
CLK2 = tested on: CLK2
CLK3 = tested on: CLK3
CLK4 = tested on: CLK4
CSF1R-autoinhibited = tested on: CSF1R-autoinhibited
CSF1R = tested on: CSF1R
CSK = tested on: CSK
CSNK1A1L = tested on: CSNK1A1L
CSNK1A1 = tested on: CSNK1A1
CSNK1D = tested on: CSNK1D
CSNK1E = tested on: CSNK1E
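Further: KINOMEscan kinase panel screen.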

| Structure (SMILES) | %Inh (CDK8) | %Inh (CDK9) | %Inh (CDKL1) | %Inh (CDKL2) | %Inh (CDKL3) | %Inh (CDKL5) | %Inh (CHEK1) | %Inh (CHEK2) | %Inh (CIT) | %Inh (CLK1) | %Inh (CLK2) | %Inh (CLK3) | %Inh (CLK4) | %Inh (CSF1R-autoinhibited) | %Inh (CSF1R) | %Inh (CSK) | %Inh (CSNK1A1L) | %Inh (CSNK1A1) | %Inh (CSNK1D) | %Inh (CSNK1E) |
| --- | --- | --- | --- | --- | --- | --- | --- | --- | --- | --- | --- | --- | --- | --- | --- | --- | --- | --- | --- | --- |
| CN(c1ccccc1CNc1nc(Nc2ccc3c(c2)CC(=O)N3)ncc1C(F)(F)F)S(C)(=O)=O | 0% | 40% | 13% | 8% | 0% | 0% | 0% | 0% | 10% | 95% | 84% | 23% | 84% | 2% | 17% | 3% | 9% | 19% | 0% | 1% |
| c1ccc(Oc2ccc(Nc3ccnc4ccc(-c5ccccn5)cc34)cc2)cc1 [GW407034] | 0% | 0% | 9% | 16% | 0% | 14% | 26% | 0% | 4% | 14% | 0% | 19% | 0% | 0% | 9% | 6% | 13% | 0% | 14% | 36% |
| C[C@@H]1CNc2c(sc3ccc4nc(-c5ccc(O)cc5)ccc4c23)C(=O)N1 | 63% | 67% | 15% | 0% | 5% | 0% | 0% | 54% | 54% | 97.3% | 98.2% | 50% | 95.7% | 7% | 4% | 0% | 84% | 95.4% | 63% | 55% |
| C[C@@H](Oc1cc(-n2cnc3cc(-c4cnn(C)c4)ccc32)sc1C(N)=O)c1ccccc1Cl [GSK580432] | 17% | 5% | 20% | 22% | 0% | 0% | 32% | 0% | 32% | 59% | 23% | 23% | 34% | 0% | 80% | 3% | 1% | 7% | 0% | 0% |
| Cc1n[nH]c2cc(Nc3ccnc(Nc4cccc(CN5CCOCC5)c4)n3)ccc12 [GW682569] | 35% | 4% | 2% | 17% | 0% | 0% | 0% | 27% | 35% | 29% | 3% | 11% | 0% | 68% | 87% | 27% | 0% | 0% | 10% | 19% |
| Cl.c1ccc(Oc2ccc(Nc3ccnc4cc(-c5ccc(CN6CCNCC6)o5)ccc34)cc2)nc1 [GW567142] | 0% | 0% | 0% | 0% | 0% | 0% | 5% | 82% | 9% | 25% | 0% | 15% | 0% | 0% | 43% | 72% | 0% | 0% | 16% | 40% |
| CC(C)c1nc(-c2cccc(NS(=O)(=O)c3ccccc3)c2)c(-c2ccnc(Nc3ccc4c(c3)CN(C)CC4)n2)s1 [GSK1649598] | 0% | 60% | 0% | 100% | 37% | 99% | 5% | 24% | 84% | 30% | 10% | 24% | 0% | 0% | 89% | 97.6% | 88% | 87% | 86% | 98.6% |
| CC(=O)Nc1ccc(-c2cc3ncnc(SCC(=O)O)c3s2)cc1 | 0% | 85% | 16% | 0% | 26% | 18% | 1% | 26% | 0% | 31% | 53% | 9% | 32% | 41% | 48% | 12% | 5% | 33% | 4% | 0% |
| NC(=O)Nc1sc(-c2ccc(F)cc2)cc1C(N)=O [GW789449] | 46% | 0% | 27% | 17% | 10% | 0% | 0% | 69% | 27% | 9% | 0% | 15% | 0% | 39% | 77% | 6% | 5% | 35% | 55% | 40% |
| CN1CCN(CCNc2nc3cc(Oc4ccc(NC(=O)Nc5cc(C(F)(F)F)ccc5F)cc4)ccc3[nH]2)CC1.Cl.Cl [GW768504] | 55% | 0% | 3% | 56% | 43% | 0% | 0% | 3% | 67% | 2% | 0% | 0% | 14% | 0% | 60% | 0% | 0% | 19% | 0% | 6% |
